The values that follow come from ChEMBL document CHEMBL4513216, “Probing the Open Global Health Chemical Diversity Library for Multistage-Active Starting Points for Next-Generation Antimalarials” (ACS Infect Dis, 2020).

The whole screen tested about 69,000 compounds, of which about 8,600 (12%) showed an effect of 50% or more. What follows is part of a selection rich in strong results, with near analogues and random picks from the rest.

In this assay the test system is Plasmodium berghei. In words: Screen against P. berghei liver stage (PbLuc), transformed with Luciferase, at 10uM. Type of assay: functional, HepG2. The settings on record: tested at 10 uM.
Take `Cc1c(S(=O)(=O)N(CCc2ccccc2)Cc2ccn(C)n2)cnn1C`: the INHIBITION amounted to 41.9%. To `CCOCCOC(C)C(=O)Nc1ccnn1-c1ccccc1C` (stereo unspecified) belongs 39.7%. `c1csc(CN2CCCC3(COCCN(c4cnccn4)C3)C2)c1` (stereo unspecified): the INHIBITION is reported as 18.3%. For `Cc1cnc(CN2CCN(C(C)c3nc(C)no3)CC2)cn1` (stereo unspecified) the value was -14.8%; for `Cc1cc(CNCC2CCCN(C(=O)OC(C)(C)C)C2)no1` (stereo unspecified), 39%; for `CC(NCc1cnc(N2CCOCC2)nc1)c1ccc(Cl)s1` (stereo unspecified), 51.8%. As to `CCc1ccc(S(=O)(=O)N2Cc3c(CN(C)C)nn(C)c3C2)cc1`, the INHIBITION came to 72%. For `COc1ccc2c(ccn2CCC(=O)NCCC(=O)O)c1` the value was 42.1%; for `CCC[C@@H]1CN(C(=O)c2ccccc2-c2ccccc2)C[C@H]1N(C)C`, 31.7%; for `Cc1cnn(CC2CN(c3ncnc4[nH]ccc34)CCO2)c1` (stereo unspecified), 19.4%.

In the case of `CS(=O)(=O)N1C[C@@H](NC(=O)c2ccno2)[C@@H]2OCCC[C@@H]21`, the INHIBITION is given as 36.7%. For `Cn1ncc2cnn(CC(O)COCc3ccccc3Cl)c2c1=O` (stereo unspecified) the value was -30.1%; for `Cc1csc(N2CCN(Cc3cnc4c(c3)c(C)nn4C)CC2)n1`, 24%. On to `CN1CCCN(c2nccc(-c3c[nH]c4ccc(Br)cc34)n2)CC1`, for which the INHIBITION is 41.2%. For `CCn1ccnc1CN1CCCC1C(=O)Nc1nccs1` (stereo unspecified) the value was 72.2%; for `Cc1ccccc1OCCN1CCCC(c2cc(C(N)=O)[nH]n2)C1` (stereo unspecified), 23.5%. To `CC(C)Nc1nc2c(c(NC3CC3)n1)CN(C(=O)c1ccsc1)CC2` belongs 79.2%; to `Cc1nc(CC(=O)N2CCCCC2Cn2cccn2)cs1` (stereo unspecified), 7.08%; to `O=C(CC1CCCC1)Nc1ccc(-n2cc(Br)cn2)nc1`, 24.8%.

`CCN1CCC2(CC1)CC(Nc1ncccn1)CO2` (stereo unspecified): the INHIBITION is 45.7%. To `O=C(c1ccc[nH]1)N1CCC2(CCCN2Cc2cccnc2)CC1` belongs 4.02%; to `CCn1nnc2c1C(COCCN(C)C)CN(c1nncs1)C2` (stereo unspecified), 57.1%. To `Cc1nc(C)n(CC2CCCN2Cc2nc3ccccc3s2)n1` (stereo unspecified) belongs 33.8%; to `CCS(=O)(=O)NC(CCSC)C(=O)Nc1ccccc1C` (stereo unspecified), 20%; to `COc1cccc(CN(C)C(=O)CSc2ccc3c(c2)OCCO3)c1`, -45.8%.

As for `O=C(COCc1ccccc1)N1CCCC(OCc2cccnc2)C1` (stereo unspecified), the INHIBITION was 0.348%. To `Cc1nn(C)c(C)c1S(=O)(=O)NCC1(C(N)=O)CCOCC1` belongs 74.5%. To `Cc1ccccc1C(CNc1ncnc2c1CCNCC2)N(C)C` (stereo unspecified) belongs -59.8%; to `CCN(C(=O)c1nc2c(s1)CCCN2C(C)=O)C(C)C`, 5.68%. To `O=C(O)c1ccccc1-c1ccc(CN2CCC(CO)CC2)cn1` belongs 9.98%; to `CCCc1n[nH]c(C2CN(C(=O)c3ccc4c(c3)COC4)CCO2)n1` (stereo unspecified), 15.5%; to `O=C(Nc1nnc(C2CC2)s1)NC1CCOc2ccccc21` (stereo unspecified), 54.4%.

Consider `CC(NCc1cccc(C#N)c1)c1ccccn1` (stereo unspecified), for which the INHIBITION was -21%. For `Cc1cc(CC(C)NC2CCSCC2)[nH]n1` (stereo unspecified) the value was 22.7%; for `C[S+]([O-])CCNC(=O)N1CCN(c2cc(F)ccc2F)CC1` (stereo unspecified), 0.348%.

As for `Cc1cc2nc(SCC(=O)N3CCCC3)n(Cc3ccco3)c(O)c-2n1`, the INHIBITION is on record as 34.2%. For `Cc1nc(C(C)C)sc1C(=O)NCCNc1ncccn1` the value was 26.5%.

In the case of `CN1CCN(C(=O)c2nnc3ccc(Cl)cc3n2)CC1`, the INHIBITION was determined as 1.04%. For `COc1ccc(OC)c(CNC2CCCN(c3cccnn3)C2)c1` (stereo unspecified) the value was 30.5%; for `CC(C)Cn1nc(-c2ccc(C(=O)O)cc2)cc1-c1ccc(F)cc1`, 54.3%. For `COCCN1CCC2(CC1)CCN(Cc1ccccn1)CC2`, the INHIBITION is recorded as -67.6%. For `CN(C)CC(=O)N1CCO[C@@H]2CC(COCc3ccncc3)C[C@H]21` (stereo partly specified) the value was 11.3%; for `COc1cc2c(nn1)CCN(Cc1nc(Cc3ccccc3)no1)C2`, -112%; for `CCc1nc(CN(C(C)=O)C2CCN(Cc3csc(C)n3)C2)no1` (stereo unspecified), -13.5%. As for `CSc1ncc(C(=O)N2C[C@@H]3CC[C@H]2CN(S(=O)(=O)N(C)C)C3)cn1`, the INHIBITION amounted to -9.92%. To `CN(Cc1nc(C2CC2)no1)C(=O)C1COc2ccccc2C1` (stereo unspecified) belongs -9.08%; to `CN(CC1CCN(CCO)CC1)CC(O)c1ccc(F)cc1F` (stereo unspecified), 59.1%; to `Cc1ccn(-c2ccnc(N3CCSCC3)n2)n1`, 30%. To `O=C(c1ccncc1)N1CCCC2(CCN(c3cccnc3)C2=O)C1` (stereo unspecified) belongs -7.7%. To `Cc1nc(COC[C@@H]2CC[C@H]3NCC[C@H]3O2)cs1` belongs 55.6%.

In the case of `CC(=O)N1CCCN(C2CCCCc3ccccc32)CC1` (stereo unspecified), the INHIBITION was determined as 55.4%.

Regarding `CCCS(=O)(=O)N1Cc2nccn2CC(Cn2cncn2)C1` (stereo unspecified), the INHIBITION stood at -23.1%. To `Cc1ccccc1OCC(=O)N1CC[C@]2(C[C@@H](OCC3CC3)CO2)C1` belongs -0.813%. For `c1ccc2c(c1)CCN(c1nc(N3CCOCC3)c3nn[nH]c3n1)C2` the value was 54%; for `Cc1ccccc1C1(CNc2nnc(C)c(C)c2C#N)CCOCC1`, 17.4%; for `O=C(O)c1c[nH]c2cc(NS(=O)(=O)c3cc(F)ccc3Cl)ccc12`, -31.8%. To `Cc1cn[nH]c1C1COCCN1Cc1ccsc1` (stereo unspecified) belongs 25.15%; to `Cc1ccc(-n2ncc(C(=O)N3CCCC3c3cnn(C)c3)c2C)cc1` (stereo unspecified), 2.3%; to `CC(C)NC(=O)N1CCc2onc(C(=O)NCCN(C)C)c2C1`, 95.7%.

Consider `CC(CCc1ncnn1Cc1cccc(Cl)c1)N1CCCC1` (stereo unspecified), for which the INHIBITION is listed as 49.3%. For `CNC(=O)CN(C(=O)c1cc(C(C)C)no1)c1cccc(F)c1` the value was -10.5%; for `COc1ccc(-c2nc(C3CCNCC3)cc3c2ncn3C)cc1`, 53%; for `Cc1ccnc(N2CCN(Cc3ccccc3)CC(O)C2)c1` (stereo unspecified), 43.9%. For `CNC(=O)c1cnc(C=Cc2ccc(O)c(OC)c2)s1` the value was -84.4%. To `COc1cc(C(=O)NS(=O)(=O)c2cccc(C#N)c2)cc(OC)c1C` belongs 22.3%; to `CN(C)CCOCc1cncc2c1CCN(Cc1ccccn1)C2`, -8.51%. Regarding `O=S1(=O)NC(C2CCN(Cc3ccncc3)CC2)Nc2ccccc21` (stereo unspecified), the INHIBITION amounted to 1.5%.

On to `N#Cc1ncn(CC(=O)Cc2c(F)cccc2Cl)n1`, for which the INHIBITION is given as 26.8%.

In the case of `Cc1c(C2c3nc[nH]c3CCN2CCOCc2ccccc2)cnn1C` (stereo unspecified), the INHIBITION is 27.5%. On to `c1cc2c(cc1CN1CCCC3(CCOC3)C1)OCO2` (stereo unspecified), for which the INHIBITION was 25.4%. For `CCOC1CC2(CCN(Cc3nccn3C)CC2)C1` the value was -11.6%. To `Cc1nc(NS(=O)(=O)c2ccc(C)c(Br)c2)no1` belongs 68.3%; to `COCC(=O)N1CCOCC2(CCN(Cc3cccs3)C2)C1` (stereo unspecified), -13.2%.

`CCN(CC1CN(Cc2ncc[nH]2)CCO1)c1cccnn1` (stereo unspecified): the INHIBITION is recorded as 11.1%. For `COc1ccc(C2(C(=O)N3CC(c4cccnc4)C3)CC2(C)C)cc1` (stereo unspecified) the value was 55.4%; for `Cn1c(-c2ccccc2Cl)nc2cc(C(=O)NCCOCCO)cnc21`, -50.7%; for `Clc1ccccc1C1(c2ccnc(-c3ncccn3)n2)CCNCC1`, 33.5%. To `CC(C)[C@]1(O)CN(C(=O)COCC(N)=O)C[C@H]1C` belongs 10.6%. As for `O=C(NCCNCC1CNc2ccnn2C1)c1ccc(F)cc1` (stereo unspecified), the INHIBITION is reported as 32.4%. For `COCc1noc(CN2CC(Cc3ccccc3)CC2=O)n1` (stereo unspecified) the value was -23.3%; for `CNC(=O)c1cccnc1N1CCC(Oc2ccc(F)cc2)CC1`, 93.6%. As to `Cc1ccc(C(=O)N2CCn3c(COCC4CC4)cnc3C2C)nc1` (stereo unspecified), the INHIBITION amounted to 39.3%. For `COCC(=O)N1CCN(C(=O)NC(C)C)CC2(CC(=O)N(C)C2)C1` (stereo unspecified) the value was 45.2%. To `Cc1ccc2cnn(CCC(=O)Nc3nc(C)c(C)s3)c2c1` belongs 30.8%; to `CN(Cc1nnc2ccccn12)C(=O)CC1CCCCC1`, 10.7%; to `COc1cc(F)cc(NC(=O)NCc2cccc(N(C)C)n2)c1`, 55.3%.

Turning to `CSCc1nc(CCNC(=O)c2cnn(C(C)C)c2)cs1`, the INHIBITION was found to be 33.4%. In the case of `CCNc1cc2c(nn1)CCN(C(=O)c1ccc(C(N)=O)cc1)C2`, the INHIBITION is listed as 41.65%. To `O=S1(=O)NC(c2ccnc(N3CCCCC3)n2)=Nc2ccccc21` belongs 25.8%. For `Cc1nsc(N2CCCN(C(=O)NCc3cc(C)on3)CC2)n1` the value was 45%; for `CCc1ccc(C(=O)Nc2cccc(CN3CCCC3C(N)=O)c2)cc1` (stereo unspecified), -40.7%; for `CCC(NC1CSCCSC1)c1ccc(S(C)(=O)=O)cc1` (stereo unspecified), 29.4%. To `CC(C)(C)n1ncc(C(=O)NCCCC(N)=O)c1C(F)(F)F` belongs 26.9%; to `CC[C@@]1(O)CCN(C(=O)c2ccc(CN3CCCCCC3)cc2)C[C@H]1O`, 3.03%.

In the case of `Cn1c(CN2CCCC(N3CCCCCC3)C2)cc(=O)n(C)c1=O` (stereo unspecified), the INHIBITION came out at -10.9%.

For the compound `Cc1[nH]ncc1C(C)NCc1cccnc1` (stereo unspecified), the INHIBITION is 14.3%. For `Cc1nnc2ccc(OCCNS(=O)(=O)c3cccs3)nn12` the value was 3.13%. As to `CCC(C)NC(=O)c1nn(C)c(NC(=O)c2ccccc2OC)c1F` (stereo unspecified), the INHIBITION is on record as 19.3%. In the case of `CN1CCN(c2ccc(NC(=O)c3ccccn3)c(C(F)(F)F)c2)CC1`, the INHIBITION stood at -78.3%.

Consider `CNc1nc(C2CCCN2C(C)=O)nc2c1CN(C1CCCC1)CC2` (stereo unspecified), for which the INHIBITION is listed as 67.9%. For `CCOc1c(Br)cc(/C=C/c2ncc(C(=O)O)s2)cc1OC` the value was -39.3%; for `CC(=O)N1CCC(c2cc(C(F)(F)F)nc3nccn23)CC1`, 61.9%; for `COCCN1CCC(CNC(=O)C2(c3cccc(Cl)c3)CC2)C1` (stereo unspecified), 30.6%.

Turning to `COC(C)(C)CNC(=O)N1CCCC1c1c(C)n[nH]c1C` (stereo unspecified), the INHIBITION is listed as 82.2%. To `Cc1n[nH]c(C)c1NC(=O)CN1CCCC1c1noc(C2CC2)n1` (stereo unspecified) belongs 26.5%. For `O=C(N[C@H]1CN[C@H]2CCCO[C@H]21)c1cscn1` the value was 1.81%.
